Screens (PubChem BioAssay)
BL2 CD40 inh: CD40 pathway inhibition in BL2 cells; BL2 NF-kB luciferase reporter, CD40L-induced, 4 h; inhibition, % at 10 µM; 83,000 compounds, 0.94% hits; AID 1053188;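 active means mean inhibition of at least 50% with a set share of replicates also reaching that level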;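 further: 0% = neutral control wells and 100% = IKK inhibitor VII at 50 µM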
* marks the source's active call; other numbers are inactive results; + = active, no number; ! = repeats disagree; [ ] = dose if it differs, or a comment. This excerpt belongs to a sample that is enriched for hits.

SMILES | BL2 CD40 inh
COc1ccc2sc(N(CCCN(C)C)C(=O)c3ccc(C(=O)c4ccccc4)cc3)nc2c1 | 9.0
CN1C(=O)c2cc(NC(=O)C3CCC3)ccc2OC[C@H]2O[C@H](CC(=O)NCc3ccccc3F)CC[C@@H]21 | -3.7
COc1ccc2c3c([nH]c2c1)[C@H](CO)N(C(=O)C1CCOCC1)CC31CCN(Cc2cccc(F)c2)CC1 | -4.3[25 µM]
O=C(C[C@H]1C=C[C@H](NC(=O)CCN2CCCCC2)[C@@H](CO)O1)Nc1nccs1 | -4.7[25 µM]
COc1cccc(CN2C[C@@H]3N[C@H](C2)C3c2ccc(-c3ccccc3F)cc2)c1 (some centres undefined) | -14.6[25 µM]
O=C(C1CCOCC1)N1C[C@@H]2N[C@H](C1)C2c1ccc(/C=C/c2ccccc2)cc1 (some centres undefined) | 39.6[25 µM]
COc1ccc(C(=O)C=Cc2ccc(OCc3ccccc3)c(OC)c2)cc1OC | -16.0
O=C(NC1CCC1)[C@@H]1[C@@H](CO)[C@@H]2Cn3c(cccc3=O)[C@H]1N2Cc1cc(F)ccc1F | 3.2[25 µM]
COc1cc2c(cc1OC)C(=O)CCS2 | 7.4
C(=C\c1ccc2ccccc2n1)/c1ccccc1 | 27.7
CNC[C@H]1Oc2ccc(NS(C)(=O)=O)cc2C(=O)N(C)C[C@@H]1C | -2.3
O=C(NCC(F)(F)F)[C@@H]1[C@@H](CO)[C@@H]2Cn3c(ccc(-c4ccncc4)c3=O)[C@@H]2N1Cc1ccncc1 | 3.3[25 µM]
CCc1cnc(N2[C@H](C#N)[C@H](c3ccc(C#Cc4ccccc4F)cc3)[C@H]2CO)s1 | 72.5*[25 µM]
COc1cc(SC)ccc1-c1nc2ccncc2[nH]1 | -5.8[25 µM]
O=C(OCC(=O)N1CCCC1=O)c1cc(S(=O)(=O)N2CCOCC2)ccc1F | 12.7
CNC[C@@H]1Oc2ccccc2CC(=O)N(C)C[C@@H]1C | -4.9
O=C(C1CCCC1)N1C[C@@H]2N[C@H](C1)C2c1ccc(/C=C/c2ccccc2)cc1 (some centres undefined) | 48.8*!
CCc1cnc(N2[C@H](C#N)[C@@H](c3ccc(C#Cc4ccccc4F)cc3)[C@H]2CO)s1 | -2.4[25 µM]
CC(=NNc1nc2ccccc2o1)c1ncccn1 | 79.6*
Cn1nnnc1SCC(=O)N1N=C(c2cccs2)CC1c1cccs1 (centres undefined) | -29.1
CCC(=O)N1CC2(C1)[C@H](c1ccccc1)[C@@H](CO)N2CC1CC1 | -3.0[25 µM]
O=C(C[C@@H]1CC[C@H]2[C@@H](COC[C@H](O)CN2Cc2cc(F)ccc2F)O1)NCc1ccc(Oc2ccccc2)cc1 | 35.9[25 µM]
COc1ccccc1CN1[C@H](CO)[C@@H]2c3ccccc3N(C(=O)C3CCOCC3)C[C@@H]21 | -7.0[25 µM]
CC(=NNC(=S)N1CCN(c2ccccn2)CC1)c1nccs1 | 77.7*
COCC(=O)N1[C@H](CO)[C@H]2c3ccccc3N(C(=O)Nc3ccccc3Cl)C[C@H]21 | -11.1[25 µM]
SMILES | BL2 CD40 inh
O=C(C1CCC1)N1CCc2cc(S(=O)(=O)N3CCCCC3)ccc21 | +
N#C[C@@H]1[C@@H](c2ccc(C#Cc3ccccc3F)cc2)[C@H](CO)N1C(=O)C1CC1 | -3.6[25 µM]
CC(C)[C@H]1C(=O)N[C@H](c2ccc3c(c2)OCO3)CC=CC[C@@H](C)Oc2ccccc2C(=O)N1C (mixture of isomers) | -0.5
CO[C@@H]1CN(C)C(=O)c2ccc(NC(=O)c3cccc(F)c3)cc2OC[C@H](C)N(CC2CC2)C[C@@H]1C | -6.4
O=C(C[C@@H]1CC[C@@H]2[C@H](COC[C@H](O)CN2S(=O)(=O)c2ccccc2)O1)NCCN1CCCCC1 | -2.5
CC(C)OC(=O)N(C)C[C@H]1OCc2ccccc2-c2c(n(C)c3ccccc23)C(=O)N([C@@H](C)CO)C[C@@H]1C | -4.3
O=C(Nc1nc2ccccc2s1)c1cnccn1 | 28.0
CCNC(=O)c1cc2c(c(-c3cccc(-c4cc5ccccc5o4)c3)n1)[C@@H](CCO)N(C(=O)NC(C)C)C2 | -23.1
CC(=O)Nc1ccccc1OCC(=O)c1ccc2c(c1)OCO2 | -55.8
CSc1nsc(SC)c1C(=O)OCC(F)(F)F | -16.7
Cc1cccc(-c2ccc([C@@H]3[C@@H](CO)N4CCCCN(S(=O)(=O)c5ccccc5F)C[C@@H]34)cc2)c1 | -16.2[25 µM]
O=C(CNCCO)N1N=C(c2cccs2)CC1c1cccs1 (centres undefined) | 30.5*
O=C(Nc1ccc(F)cc1)N1CCCCN2[C@H](CO)[C@H](c3ccc(C#CC4CC4)cc3)[C@@H]2C1 | 12.6[25 µM]
C/C=C/c1ccc([C@@H]2[C@@H](CO)N(Cc3nccs3)C23CN(CC2CCCC2)C3)cc1 | -5.5[25 µM]
Cn1nc(-c2ccc(N3CCOCC3)c(NS(=O)(=O)c3ccccc3)c2)c2ccccc2c1=O | 16.1
C[C@@H]1CN(C)C(=O)c2cccc(N(C)C)c2O[C@@H]1CN(C)S(C)(=O)=O | -7.3
Oc1ccc(CN2CCC(Cc3ccccc3)CC2)c2cccnc12 | 24.9
COc1cccc(CN2[C@H](CO)[C@@H]3c4ccccc4N(C(=O)c4cccnc4)C[C@@H]32)c1 | 3.8
NC(=O)C(CCCCN1CCCCC1)(c1ccccc1)c1ccccc1 | 2.3
O=C(COC(=O)c1cccs1)c1ccc2c(c1)OCCO2 | 113.1*
COc1ccccc1-c1ccc(C2[C@@H]3CN(S(=O)(=O)c4ccc(F)cc4)C[C@H]2N3)cc1 (some centres undefined) | 3.2
O=C1C=CC(=O)N1CCCCCCCCCCN1C(=O)C=CC1=O | 110.0*
CC(=O)N(C(C)=O)c1ncnc2c1c(-c1ccc(Cl)cc1)nn2C(C)(C)C | 55.3*
O=C(c1ccc(F)cc1)N1C[C@@H]2N[C@H](C1)C2c1ccc(/C=C/c2ccccc2)cc1 (some centres undefined) | 50.1*![25 µM]
O=C1C(=C(c2ccccc2)N2CCOCC2)Cc2ccccc21 | 89.2*
SMILES | BL2 CD40 inh
O=C(C[C@H]1CC[C@H]2[C@@H](COC[C@H](O)CN2Cc2cc(F)ccc2F)O1)NCc1ccc(Oc2ccccc2)cc1 | 34.6[25 µM]
COCC(=O)N1[C@@H](C#N)[C@H](c2ccc(-c3cccc(F)c3)cc2)[C@@H]1CO | -10.7[25 µM]
CC(=O)Nc1ccc(SC(Sc2ccc(NC(C)=O)cc2)c2ccccc2)cc1 | -10.9
COCC(=O)N1[C@H](C#N)[C@H](c2ccc(C#Cc3ccccc3F)cc2)[C@H]1CO | 72.8*[25 µM]
O=C(Nc1ccccc1)c1ccc(-c2ccc([N+](=O)[O-])cc2)o1 | -47.2
O=C(Nc1ccccn1)c1ccc(C(=O)c2ccccc2)cc1 | -13.0
CNC(=O)C1OC(n2cnc3c(NCc4cccc(I)c4)nc(Cl)nc32)C(O)C1O (centres undefined) | 5.4[25 µM]
CC(C)NC(=O)Nc1ccc2c(c1)CC(=O)N(C)C[C@@H](C)[C@@H](CN(C)C)O2 | -4.7
CC(=NNC(=S)N1CCN(c2ccccn2)CC1)c1ccccn1 | 2.2
O=C(C1CCCCC1)N1CCCn2c1nc1ccccc12 | 9.4
COc1cccc(-c2ccc(C3[C@@H]4CN(C(=O)C5CC5)C[C@H]3N4)cc2)c1 (some centres undefined) | 63.0*!
